Where “and” joins values, the source holds several entries; their conditions need not be identical. Equal entries are not always repeated.
Columns and labels:
Format in all cases: functional
[1] = molecular target: Solute carrier family 2, facilitated glucose transporter member 1 (Homo sapiens) (UniProt P11166); assay: ST_JUDE_LEISH: Cytotoxicity at 2uM final concentration against transgenic Leishmania Mexicana promastigotes LmGLUT1 that are glucose transport deficient and complemented with the human glucose transporter GLUT1. Activity is measured by DNA content using SYBR green in vitro
Solute carrier family 2, facilitated glucose transporter member 1 (Homo sapiens), sequence (P11166 whole entry): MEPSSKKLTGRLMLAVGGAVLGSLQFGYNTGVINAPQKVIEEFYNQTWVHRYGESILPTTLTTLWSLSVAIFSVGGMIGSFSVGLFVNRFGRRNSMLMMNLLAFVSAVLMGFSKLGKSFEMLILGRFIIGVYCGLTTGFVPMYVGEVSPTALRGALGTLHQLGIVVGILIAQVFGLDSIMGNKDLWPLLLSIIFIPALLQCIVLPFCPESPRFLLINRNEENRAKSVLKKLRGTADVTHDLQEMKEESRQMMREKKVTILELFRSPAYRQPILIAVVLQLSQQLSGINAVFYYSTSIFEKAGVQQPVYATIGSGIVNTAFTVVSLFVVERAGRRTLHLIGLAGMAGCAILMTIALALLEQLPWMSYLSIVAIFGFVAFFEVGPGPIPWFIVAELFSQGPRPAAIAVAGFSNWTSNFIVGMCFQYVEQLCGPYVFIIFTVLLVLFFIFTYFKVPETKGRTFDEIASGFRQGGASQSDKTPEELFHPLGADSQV

[2] = molecular target: Hexose transporter 1 (Plasmodium falciparum) (UniProt O97467); assay: ST_JUDE_LEISH: Cytotoxicity at 2uM final concentration against transgenic Leishmania Mexicana promastigotes LmPfHT that are glucose transport deficient and complemented with the Plasmodium falciparum hexose transporter. Activity is measured by DNA content using SYBR green in vitro
[3] = molecular target: Glucose transporter (Leishmania mexicana) (UniProt O61059); assay: ST_JUDE_LEISH: Cytotoxicity at 2uM final concentration against transgenic Leishmania Mexicana promastigotes LmGT2 that are glucose transport deficient and complemented with the L. Mexicana glucose transporter 2. Activity is measured by DNA content using SYBR green in vitro

SMILES | inhibition [1] | inhibition [2] | inhibition [3]
CCOC(C(=O)OCCN(C(C)C)C(C)C)(c1ccccc1)c1ccccc1 | -0.14% | 0.41% | -0.37%
COc1cccc(C2(C)CCN(CCCCNC(=O)c3ccc(NC(=O)c4ccc(Cl)cc4)cc3)CC2)c1 | -1.81% | -1.78% | -3.4%
Cc1[nH]c2cc(Cl)ccc2c1C1=CCN(CCCCC2(C)C(=O)Nc3c(F)cccc32)CC1 (stereo not given) | 1.41% | 0.61% | 0.45%
COC(=O)c1ccc(CC(C)NCC(O)c2cccc(Oc3cccc(C(F)(F)F)c3)c2)cc1 (stereo not given) | 8.83% | 6.86% | 6.56%
O=C(/C=C/c1ccc(Cl)c(Cl)c1)N1CCC(CN2CCC(c3cn(CC(=O)N4CCCCC4)c4ccccc34)CC2)CC1 | 2.63% | 2.05% | -2.07%
CC[C@H]1CN2CC[C@H]1C[C@H]2[C@H](O)c1cc(N2CCCC(CO)C2)nc2ccc(OC)cc12 (stereo not given in full) | 2.62% | 1.73% | 0.11%
Cc1[nH]c2ccccc2c1C1=CCN(CCCCCNC(=O)/C=C/c2ccc(Cl)c(Cl)c2)CC1 | 5.3% | 5.72% | 5.48%
O=C(CSc1ccc(Cl)cc1)NC1CCC(CN2CCC(c3c[nH]c4ccccc34)CC2)CC1 (stereo not given) | 5.29% | 1.76% | 2.72%
CC1=C(C(=O)NC2CCC(CN3CCC(c4c[nH]c5ccccc45)CC3)CC2)Cc2ccccc21 (stereo not given) | -3.48% and -2.8% | 2.28% and -2.66% | -4.68% and 10.4%
CCCN(CC(=O)NCCc1ccccc1)c1ccc(C#N)c2ccccc12 | 2.23% | 1.5% | 1.66%
FC(F)(F)c1cccc(N2CCC(CN3CCC(c4c[nH]c5ccccc45)CC3)CC2)n1 | 7.61% | 6.91% | 7.85%
CC(C)CNCc1ccc(-c2ccc(CN(C(=O)NC3CCCCC3)C3CCN(Cc4ccccc4)CC3)cc2)cc1 | 7.16% | 3.25% | 6.77%
O=C(CCc1ccco1)NC1CCN(CC2(c3ccc(Cl)cc3)CCC2)CC1 | 9.68% | 8.13% | 7.13%
CC[C@H]1CN2CCc3cc(OC)c(OC)cc3[C@@H]2C[C@@H]1C[C@H]1NCCc2c1cc(OC)c(O)c2Cl | 94.8% | 98.3% | 89.3%
CO[C@@H]1C[C@@H](C(=O)Nc2ccccc2)N(c2ccc(C#N)c3ccccc23)C1 | 4.31% | 5.45% | 3.78%
CS(=O)(=O)Nc1ccc2c(C3CCN(CC4CCN(C(=O)/C=C/c5ccc(Cl)c(Cl)c5)CC4)CC3)c[nH]c2c1 | -0.41% | 0.85% | -2.09%
CC[C@H]1CN2CC[C@H]1C[C@@H]2[C@@H](O)c1cc(Cl)nc2ccc(OC)cc12 | 11% | 8.14% | 8.37%
COC(=O)c1ccc(CC(C)NCC(O)c2cccc(I)c2)cc1 (stereo not given) | -0.53% | -1% | 0.29%
COc1ccc(O)c(CN2CCN(c3cc(C)ccc3C)CC2)c1 | 2.93% | 3% | 2.89%
COc1cccc(CN2CCC(CCOC(c3ccccc3)c3ccccc3)CC2)c1O | 2.87% | -0.08% | -0.42%
N#Cc1c(F)cc(N2CCC(NCC[C@H](N)Cc3ccc(F)c(F)c3)CC2)cc1F | 2.18% | 3.63% | 2.33%
Cc1c(C)c2c(c(C)c1O)CC[C@](C)(C(=O)N1CCC(CN3CCC(c4c[nH]c5ccccc45)CC3)CC1)O2 | 3.34% | 4.94% | 0.9%
O=C(COc1ccc(Cl)cc1)N1CCC(CN2CCC(c3c[nH]c4ccccc34)CC2)CC1 | -2.1% | -1.7% | -4.27%
O=C(/C=C/c1ccc(Cl)c(Cl)c1)N1CCC(CN2C3CCC2CC(c2c[nH]c4ccccc24)C3)CC1 (stereo not given) | 2.43% | 1.51% | 0.89%

SMILES | inhibition [1] | inhibition [2] | inhibition [3]
CC(C)CNCc1cccc(-c2cccc(CN(C(=O)c3cccs3)C3CCN(Cc4ccccc4)CC3)c2)c1 | 11.3% | 7.75% | 6.04%
COc1ccc(C=CC(=O)NC2CCC(CN3CCC(c4c[nH]c5ccccc45)CC3)CC2)cc1OC (stereo not given) | 2.26% and 2.87% | 0.82% and 2.73% | -1.08% and -3.42%
COc1cccc(CC(C)NCC(O)c2cccc(Cl)c2)c1 (stereo not given) | 0.74% | 2.67% | 1.92%
Oc1ccccc1CN1CCC(CCOC(c2ccccc2)c2ccc(Cl)cc2)CC1 (stereo not given) | 38.2% | 23.5% | 13.9%
CC(=O)Nc1ccc(OCCN(CC(C)(C)C)c2ccc(C#N)c(C(F)(F)F)c2)c(Cl)c1 | 4.2% | 5.82% | 3.22%
O=C(/C=C/c1ccc(F)c(C(F)(F)F)c1)N1CCC(CN2CCC(c3c[nH]c4ccccc34)CC2)CC1 | 0.7% | 0.53% | 0.74%
CC(Cc1ccc(C2=CCNCC2)cc1)NCC(O)c1cccc(C(F)(F)F)c1 (stereo not given) | -2.15% | -1.67% | -0.93%
CC(C)CNCc1cccc(-c2ccc(CN(C(=O)c3cccs3)C3CCN(Cc4ccccc4)CC3)cc2)c1 | 2.62% | 4.53% | 6.86%
COc1ccc(C(=O)c2ccc3[nH]cc(C4=CCN(C)CC4)c3c2)cc1 | -0.74% | -1.41% | 0.07%
CC(=O)Nc1ccc(OCCN(CC(C)C)c2ccc(C#N)c(C(F)(F)F)c2)c(Cl)c1 | 3.54% | 2.7% | 2.53%
C=CCOc1ccccc1CNCC(O)c1cccc(C(F)(F)F)c1 (stereo not given) | 2.78% | 3.47% | 2.61%
O=C(Nc1ccccc1Cl)NC1CCC(CN2CCC(c3c[nH]c4ccccc34)CC2)CC1 (stereo not given) | 4.02% and 5.1% | 3.83% and 5.22% | -1.83% and 3.04%
O=C(/C=C/c1ccc(Cl)c(Cl)c1)NC1CCC(CN2CCC(c3c[nH]c4cc(C(F)(F)F)ccc34)CC2)CC1 (stereo not given) | 6.9% and 1.89% | 4.9% and -0.14% | 12.7% and 2.07%
O=C(/C=C/c1ccccc1Cl)NC1CCC(CN2CCC(c3c[nH]c4ccccc34)CC2)CC1 (stereo not given) | 2.44% and 5.03% | 0.61% and 3.12% | -3.81% and 6.89%
CCOC(=O)c1c(CN2CCN(C)CC2)n(Cc2ccccc2)c2cc(Br)c(O)cc12 | 17.4% | 16.7% | 12.7%
CCOC(=O)c1ccc(CC(C)NCC(O)c2cccc(C(F)(F)F)c2)cc1 (stereo not given) | -2.26% | -1.71% | -0.87%
CC(=O)Nc1ccc(CN2CCC(N(C)c3cc(NC(=O)c4ccc(F)cc4)ccn3)CC2)cc1 | 1.04% | 2.13% | 2.53%
CC[C@H]1CN2CC[C@@H]1C[C@H]2[C@H](O)c1cc(N2CCC(O)(c3ccccc3)CC2)nc2ccc(OC)cc12 | 5.33% | 4.26% | 1.87%
Cc1cc(C)c(CC(C)NCC(O)c2cccc(C(F)(F)F)c2)c(C)c1 (stereo not given) | 2.03% | -0.06% | -1.18%
COc1cccc(C(=O)C2CC2CN2CC=C(c3c[nH]c4ccc(OC)nc34)CC2)c1 (stereo not given) | 0.65% | 1.41% | 1.94%
CNCC(O)c1cc(Cl)c(Cl)cc1C (stereo not given) | 1.72% | 0.44% | -1.56%
CCCCCCCSc1ccc(CC(C)NCC(O)c2cccc(Cl)c2)cc1 (stereo not given) | 4.14% | 4.49% | 4.37%
COCC(=O)N(Cc1ccccc1-c1cccc(CNCCc2ccccc2)c1)C1CCN(Cc2ccccc2)CC1 | 0.81% | 0.92% | 3.9%
CCCCCc1cc(O)c2c3c(c(=O)oc2c1)CN(C)CC3 | 2.93% | 2.18% | 1.87%

SMILES | inhibition [1] | inhibition [2] | inhibition [3]
O=C(C=Cc1cccc(Cl)c1Cl)NC1CCC(CN2CCC(c3c[nH]c4ccccc34)CC2)CC1 (stereo not given) | 9.75% and 1.21% | 23.6% and 3.22% | 11.8% and -0.36%
Cc1[nH]c2ccc(O)cc2c1C1CCN(CC2CCC(NC(=O)/C=C/c3ccc(Cl)c(Cl)c3)CC2)CC1 (stereo not given) | 0.37% | 0.95% | 0.57%
COC(=O)c1ccc(CC(C)NCC(O)c2cccc(C(F)(F)F)c2)cc1 (stereo not given) | 2.79% and 2.21% and 1.58% | -0.93% and 1.17% and 2.06% | 2.89% and 0.72% and 2.04%
FC(F)(F)c1ccc(NC(=S)N2CCC(CN3CCC(c4c[nH]c5ccccc45)CC3)CC2)cc1 | -0.87% | -0.06% | 2.98%
CC(Cc1ccc(OCCOc2ccccc2)cc1)NCC(O)c1cccc(Cl)c1 (stereo not given) | 0.57% | 1.43% | 1.19%
O=C(CCCCCc1ccccc1)NC1CCC(CN2CCC(c3c[nH]c4ccccc34)CC2)CC1 (stereo not given) | 0.89% | -3.78% | -1.29%
C=C[C@H]1CN2CC[C@H]1C[C@H]2[C@H](OS(=O)(=O)O)c1ccnc2ccccc12 | 9.31% | 8.07% | 9.07%
O=C(/C=C/c1cccs1)NC1CCC(CN2CCC(c3c[nH]c4ccccc34)CC2)CC1 (stereo not given) | 4.14% | 5.22% | 2.51%
C[C@@H](CC1CCCCC1)NCc1ccccc1O | 4.7% | 11.1% | 3.31%
Oc1ccc(CN2CCN(CCOC(c3ccc(F)cc3)c3ccc(F)cc3)CC2)cc1Cl | 4.68% | -0.31% | -0.74%
CC[C@H]1CN2CC[C@H]1C[C@H]2[C@H](O)c1cc(-c2ccccc2C(F)(F)F)nc2ccc(OC)cc12 | 0.61% | 1.6% | -1.22%
O=C(NC1CCC(CN2CCC(c3c[nH]c4ccccc34)CC2)CC1)NC12CC3CC(CC(C3)C1)C2 (stereo not given) | 3.42% | 3.16% | 1.41%
Oc1ccc2[nH]cc(C3=CCN(Cc4ccccc4)CC3)c2c1 | 11.2% | 10.5% | 10.4%
CC[C@H]1CN2CC[C@@H]1C[C@H]2[C@H](O)c1cc(-c2ccccc2)nc2ccc(O)cc12 | 5.97% | 5.53% | 2.83%
CC(C)CNCc1ccc(-c2cccc(CN(C(=O)Nc3ccccc3)C3CCN(Cc4ccccc4)CC3)c2)cc1 | 0.61% | -0.02% | -1.04%
C/C=C1\CN2CC[C@H]1C[C@H]2[C@H](O)c1ccnc2ccc(O)cc12 | -0.15% | -0.16% | 0.93%
COc1cccc(CN2CCC(CCOC(c3ccccc3)c3ccc(Cl)cc3)CC2)c1O (stereo not given) | 26.2% | 26.5% | 12.5%
O=C(NC1CCC(CN2CCC(c3c[nH]c4ccccc34)CC2)CC1)c1[nH]c(=O)[nH]c(=O)c1F (stereo not given) | -0.09% | 0.08% | -0.11%
O=C(CC1CCCC1)N(CC1CCN(Cc2ccc(C(F)(F)F)cc2)CC1)c1ccc(N2CCOCC2)c(F)c1 | 13.5% | 10.9% | 14%
Cc1cc(N)nc2cc(CNCCc3ccccc3Br)ccc12 | 0.26% | 0.02% | -0.67%
CN(C)c1cccc(NC(=O)NC2N=C(c3ccccc3)c3ccccc3N(CC(=O)N(C)c3ccccc3)C2=O)c1 (stereo not given) | 6.38% | 4.22% | 2.42%
C[C@@H]1C[C@@H]([C@H](O)CC2CC(=O)NC(=O)C2)C(=O)[C@@H](C)C1 | 90% | 90.8% | 88.7%

From ChEMBL document CHEMBL3433997, “St. Jude Leishmania screening dataset” (2016)
